Measurements taken from PubChem BioAssay AID431 (Sanford-Burnham Center for Chemical Genomics, 2006).
About 1,100 (1.7%) of roughly 63,000 compounds were called active.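 How the source made its calls: active means compounds whose percent cytotoxicity in the single-dose primary screen, scaled between solvent and toxic-drug controls, exceeds 50; inactive means the rest.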 Shown is part of a subset that was picked to be rich in actives. Potency and affinity values are given separately.

test: cytotoxicity in KRAS-transformed pancreatic duct cells, primary screen, cell-based, fluorescence, HTS (AID 431); conditions: HPDE-C7K KRASV12 cells, Alamar Blue viability, 48 h; at 10 µM; active compounds read high;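 further: 0% = DMSO solvent wells and 100% = doxorubicin-treated wells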

Structure (SMILES)	cytotoxicity
O=c1cc(-c2ccccc2)[nH]c2ccccc12	46.8% (inactive)
c1ccc(N2CCN(c3nnnn3-c3ccccc3)CC2)cc1	-3.6% (inactive)
Cc1ccc(C)c(OCC(=O)Nc2nonc2NC(=O)COc2cc(C)ccc2C)c1	74.3% (active)
O=C(CCCCCn1c(SCc2ccncc2)nc2ccccc2c1=O)NCc1ccco1	9.3% (inactive)
O=C(Cn1cnc2c(nnn2Cc2ccc(Cl)cc2)c1=O)NCC1CCCO1 (configuration not stated)	-3.4% (inactive)
NC(=O)C1CCN(c2ncnc3c2c(-c2ccccc2)cn3-c2ccccc2)CC1	-9% (inactive)
N#CC1=C(N)Oc2cc(O)ccc2C1c1ccncc1 (configuration not stated)	-1.3% (inactive)
CC(=O)N1CCc2cc(C(=O)CN3CCN(c4cccc(Cl)c4)CC3)ccc21	-4% (inactive)
Cc1ccc(C(=O)CC(C(=O)O)n2ccc(C)n2)cc1 (configuration not stated)	4.5% (inactive)
C=CCOC(=O)CC(NC(=O)c1ccccc1)c1ccccc1 (configuration not stated)	-11.4% (inactive)
O=C(Nc1ccncc1)c1ccccc1F	-14.5% (inactive)
CCN(Cc1cc2ccccc2[nH]c1=O)C(=O)C1CCCCC1	-7.8% (inactive)
CCn1ncc(C2=NOC(C(=O)NCc3ccccc3)C2)c1C (configuration not stated)	48.7% (inactive)
COc1ccc2c(c1)CCc1c(C(=O)NCc3ccc(F)cc3)noc1-2	1.6% (inactive)
O=C(CN1CCN(c2ccc(Cl)cc2)CC1)Nc1ccc(F)c(F)c1	-4.6% (inactive)
Cn1nc(-c2ccc(Cl)cc2)c2cc(C(=O)NCCCN3CCCC3)sc21	54.3% (active)
CCOC(=O)C(NC(=O)c1ccccc1)=C1C=C(C)OC(C)=C1	-13.9% (inactive)
CCc1c(C)nc2ncnn2c1NCCc1ccc(OC)cc1	64.2% (active)
COc1ccc(C(=O)CCN2CCCCCC2)cc1	-7.8% (inactive)
COc1ccc(-c2cc(C(=O)N3CCN(c4ccccn4)CC3)c3ccccc3n2)cc1	5.9% (inactive)
CCN(CC)c1ccc(NC(=O)c2ccco2)c(C)c1	10.7% (inactive)

Structure (SMILES)	cytotoxicity
COc1ccc(-c2oc3ncn4nc(COc5ccccc5)nc4c3c2-c2ccc(OC)cc2)cc1	57.9% (active)
OC(CN1CCN(c2ccccn2)CC1)Cn1c2ccccc2c2ccccc21 (configuration not stated)	53.3% (active)
CCOc1ccc(Nc2cc(C)nc(N3CCOCC3)n2)cc1	-19.5% (inactive)
O=C(CN1C(=O)NC2(CCCCCCC2)C1=O)N1CCOCC1	-1.1% (inactive)
COc1ccc(C(=O)n2cnc(N)n2)cc1	6.1% (inactive)
NC(=O)c1c(NC(=O)c2cccs2)sc2c1CCCCCC2	57.6% (active)
Clc1ccc(-c2nnc3sc(Cc4cccs4)nn23)c(Cl)c1	-3.4% (inactive)
Cc1cc(C)cc(N2C(=O)CC(N3CCOCC3)C2=O)c1 (configuration not stated)	1.2% (inactive)
Cc1nc(Nc2ccccc2)[nH]c(=O)c1CCC(C)C	-10.7% (inactive)
CC(=O)C1=C(O)C(=O)N(Cc2ccco2)C1c1ccc(F)cc1 (configuration not stated)	8.7% (inactive)
COc1ccc(NS(=O)(=O)c2ccc(NS(C)(=O)=O)cc2)cc1	-20.7% (inactive)
COc1cccc2sc(Nc3nnc(-c4ccccc4Cl)o3)nc12	31.7% (inactive)
CCc1nc(N2CCCC2)c(C#N)c2c1CCCC2	-11.1% (inactive)
COc1ccc(-c2nnc3sc(-c4cccs4)nn23)cc1OC	11.7% (inactive)
COC(=O)c1ccc(C(=O)OC)c(NS(C)(=O)=O)c1	-2.8% (inactive)
N#Cc1nc(-c2ccco2)oc1NCc1ccc(F)cc1	10.2% (inactive)
CCOC(=O)CSC1=C(C#N)C(c2sccc2C)CC(=O)N1 (configuration not stated)	52% (active)
COC(=O)c1ccc(/C(O)=C(\C#N)c2nc3ccccc3s2)cc1	52.1% (active)
COc1ccccc1NC(=O)N(Cc1ccco1)Cc1cc2cccc(C)c2[nH]c1=O	-5% (inactive)
Cc1ccc(CCNc2ccccc2)c[n+]1[O-]	-10.6% (inactive)
O=C(O)CCc1cc(I)c(Oc2ccc(O)c(I)c2)c(I)c1	81.2% (active)

Structure (SMILES)	cytotoxicity
COc1cccc(-c2nn(-c3ccccc3)cc2CO)c1	7.7% (inactive)
O=C(CSc1nnnn1-c1ccc2c(c1)OCCO2)c1cccc2c1OCCO2	10.2% (inactive)
COc1cc2c(cc1OC)C(C)N(C(=O)Cn1ncc3c1-c1ccccc1OC3)CC2 (configuration not stated)	-1.4% (inactive)
O=C(Nc1ccccc1C(F)(F)F)c1cc(S(=O)(=O)N2CCOCC2)ccc1F	24.1% (inactive)
COc1cc(NC(=O)CCCC(=O)OCC(F)(F)C(F)F)nc(OC)n1	-2.6% (inactive)
O=C(NCCc1c[nH]c2ccccc12)c1ccc(S(=O)(=O)NCc2ccco2)cc1	51.2% (active)
CCCCC(=O)Nc1ccc2c(c1)nc1n2CCOC1	-4.8% (inactive)
CCOC(=O)c1ccccc1NC(=O)C1COc2ccccc2O1 (configuration not stated)	-10.4% (inactive)
COc1ccccc1/C=c1\sc2nc(-c3ccncc3)nn2c1=O	-13.5% (inactive)
CN(Cc1ccccc1)C(=O)Nc1ccccc1	9.8% (inactive)
CCCc1nnc(NC(=O)c2c(O)c3cccc4c3n(c2=O)CCC4)s1	7.3% (inactive)
CCOc1cccc(C(=O)Nc2cccc(-c3nnc(-c4ccccc4)o3)c2)c1	-9.8% (inactive)
COC(=O)C1=CN(CC2CCCO2)C=C(C(=O)OC)C1c1cc(OC)c(OC)c(OC)c1 (configuration not stated)	9.3% (inactive)
CCOc1ccc(NC(=O)Cn2nnc(-c3ccccc3NC(=O)CC)n2)cc1	5.1% (inactive)
O=C(CCN1C(=O)COc2ccccc21)NCCN1CCN(c2ccccc2F)CC1	2% (inactive)
CCN(CC)S(=O)(=O)c1ccc(OC(C)C)nc1	-11.5% (inactive)
COc1cccc(NC(=O)C2CCCN(S(=O)(=O)c3cccc4cccnc34)C2)c1 (configuration not stated)	20.1% (inactive)
COc1cc(OC)cc(-c2cc(NC(C)=O)n[nH]2)c1	-2% (inactive)
O=C(COc1ccccc1)Nc1cccc(-c2nnc(-c3ccccc3)o2)c1	8.5% (inactive)
FC(F)(F)c1cc(-c2ccco2)nc(NCc2ccccc2)n1	8.4% (inactive)
